# Whole data set: some 110,000 compounds, median “z-score” near -0.1, cut for the highest 2% near 2. For the sample, the highest values were picked, then their nearest neighbours and some compounds at random. Activity calls are given as the source filed them.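 The calls were made as follows: active = z-score in the third read window above 3 or below -3; inactive = the rest.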
# Molecular target: Metabotropic glutamate receptor 8 (Rattus norvegicus) (UniProt P70579)
# Assay: rat mGluR8 modulators via GIRK flux, primary screen, cell-based, thallium flux, HTS (AID 488969)
# Conditions: HEK293 rat mGluR8, GIRK (G protein-gated inwardly rectifying potassium channel) thallium flux, FluoZin2; at 10 µM; stronger effect = higher value; submaximal glutamate (EC20) added with thallium
# Chain of Metabotropic glutamate receptor 8 (Rattus norvegicus) (P70579 whole entry, looked up): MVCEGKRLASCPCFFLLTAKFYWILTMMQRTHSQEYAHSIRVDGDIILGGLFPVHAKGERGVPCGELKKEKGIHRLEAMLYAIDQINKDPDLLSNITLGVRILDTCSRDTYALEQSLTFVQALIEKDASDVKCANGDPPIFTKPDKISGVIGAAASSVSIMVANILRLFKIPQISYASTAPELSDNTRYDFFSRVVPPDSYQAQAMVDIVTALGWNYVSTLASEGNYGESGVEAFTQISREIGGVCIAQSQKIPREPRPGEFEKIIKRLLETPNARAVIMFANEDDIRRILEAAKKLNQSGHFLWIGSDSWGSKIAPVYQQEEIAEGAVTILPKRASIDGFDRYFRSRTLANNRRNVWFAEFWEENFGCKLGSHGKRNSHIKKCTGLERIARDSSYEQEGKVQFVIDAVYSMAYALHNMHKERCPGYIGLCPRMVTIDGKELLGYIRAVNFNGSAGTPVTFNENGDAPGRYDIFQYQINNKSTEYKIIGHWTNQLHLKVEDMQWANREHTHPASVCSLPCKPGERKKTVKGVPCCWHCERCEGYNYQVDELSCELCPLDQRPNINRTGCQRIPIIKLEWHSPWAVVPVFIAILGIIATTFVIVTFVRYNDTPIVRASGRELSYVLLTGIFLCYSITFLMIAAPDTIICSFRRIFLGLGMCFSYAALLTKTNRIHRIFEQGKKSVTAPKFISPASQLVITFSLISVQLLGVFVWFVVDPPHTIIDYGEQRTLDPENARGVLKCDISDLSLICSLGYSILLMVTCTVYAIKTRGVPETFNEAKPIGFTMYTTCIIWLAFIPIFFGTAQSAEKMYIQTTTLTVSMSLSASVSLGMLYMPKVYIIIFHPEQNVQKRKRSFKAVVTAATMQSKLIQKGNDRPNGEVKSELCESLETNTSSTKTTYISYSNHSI
row,SMILES,z-score
1,Cc1oc(-c2cccc(Cl)c2)nc1CN1CCC(C(=O)NCC2CCCO2)CC1 (stereo unspecified),-0.375
2,CCOC(=O)C1=NN(C(=O)c2ccc(C)cc2)C(O)(c2ccc(Cl)cc2)C1 (stereo unspecified),10.4 (active)
3,CC1CCCN(C(=O)CCCn2c(=S)[nH]c3ccccc3c2=O)C1 (stereo unspecified),4.5 (active)
4,CCCSc1nnc(Nc2ccccc2C)s1,4.96 (active)
5,CCc1cc(-c2n[nH]c(=S)n2CC(C)C)cs1,1.12
6,Cc1sc2ncnc(N3CCOCC3)c2c1C,-0.134
7,CC(C)c1ccc(OCC(=O)N(c2ccccn2)C2CCCCC2)cc1,-0.397
8,O=C(Nc1nnc(-c2ccc3c(c2)CCCC3)o1)c1ccccc1,15.5 (active)
9,O=C(Nc1cccc2ncccc12)c1ccc(-c2ccc(Br)cc2)o1,-0.163
10,COCCC(=O)NC12CC3CC(CC(C3)C1)C2,-0.301
11,COc1ccc(-c2nnc(SCC(=O)N3CCCc4ccccc43)o2)cc1OC,0.39
12,CC(=O)N(Cc1ccc(F)cc1)C1=C(NCCc2ccccc2)C(=O)c2ccccc2C1=O,1.71e-05
13,CCC(Sc1nc2ccccc2c(=O)[nH]1)C(=O)O (stereo unspecified),0.219
14,FC(F)(F)COc1nc(OCC(F)(F)F)nc(N2CCN(c3ccccc3)CC2)n1,-0.193
15,CCOC(=O)c1ccccc1NC(=O)c1cn(-c2ccc(OC)cc2)c(=O)c2ccccc12,-0.291
16,CCc1ccc2c(c1)C1(C(=O)N2)N2CCCC2C(C(=O)c2ccc3ccccc3c2)C12C(=O)Nc1ccccc12 (stereo unspecified),-0.276
17,Cc1cc(Br)ccc1NC(=S)Nc1cccc([N+](=O)[O-])c1,0.848
18,Cc1ccc(-c2cc(C(=O)N3CCN(C(=O)c4ccco4)CC3)no2)cc1,-0.304
19,Cc1cccc(-c2cc3nc4c(c(N5CCC6(CC5)OCCO6)n3n2)CCCC4)c1,0.391
20,CCC(Cc1ccccc1)NC(=O)C1CCC(CNc2c(N3CCCC3)c(=O)c2=O)CC1 (stereo unspecified),0.312
21,CC(=O)N1CCCc2ccccc21,0.0326
22,O=C1C2C3C=CC(CC3)C2C(=O)N1/N=C/c1ccccc1O (stereo unspecified),-0.187
23,COc1ccc(NS(=O)(=O)c2ccc(N3CCCC3)c(NC(=S)Nc3cccc(C)c3C)c2)cc1,0.291
24,Cc1cccc(NC(=O)C2Cc3ccccc3CN2C(=O)OCc2ccccc2)c1C (stereo unspecified),-0.188

row,SMILES,z-score
1,CSc1cccc(NC(=O)CN(c2cccc(C)c2)S(C)(=O)=O)c1,0.00929
2,CCc1ccc2c(c1)C(=O)c1ccccc1C2=O,-0.389
3,O=C(CN(c1ccc(Cl)cc1)S(=O)(=O)c1ccccc1)N1CCN(c2ccccc2)CC1,-0.37
4,CCOc1nc(Nc2ccc(OC)cc2)nc(OCC)n1,-1.62
5,Cc1ccccc1C(=O)NNC(=O)c1ccc(F)cc1,0.0481
6,O=C(NC(=S)Nc1nc2ccccc2s1)c1ccco1,8.72 (active)
7,CCOC(=O)c1c(NC(=O)C2C3C=CC(CC3)C2C(=O)O)sc(C)c1C (stereo unspecified),0.959
8,CCN(C(=O)CN1CCN(c2ccccc2)CC1)c1c(N)n(Cc2ccccc2)c(=O)[nH]c1=O,-0.349
9,O=C(NC(=S)N(CCCCO)C1CCCCC1)c1sc2ccccc2c1Cl,9.88 (active)
10,COC(=O)c1ccc(N2CCN(S(=O)(=O)c3ccccc3)CC2)c([N+](=O)[O-])c1,-0.111
11,O=C(COC(=O)C1=Cc2ccccc2OC1)NC1CCCC1,-0.184
12,COc1ccccc1C(=O)Nc1nnc(-c2ccc3c(c2)CCCC3)o1,-0.536
13,O=C(OCCN1C(=O)c2cccc3c(N4CCOCC4)ccc(c23)C1=O)c1ccc(Cl)cc1,-0.758
14,Cc1sc2ncnc(SC(C)C(=O)N3c4ccccc4Sc4ccccc43)c2c1C (stereo unspecified),2.19
15,CC(C)c1ccc2c(c1)C1(NN=C(c3ccccc3)S1)C(=O)N2 (stereo unspecified),0.979
16,c1ccc(CSc2ncnc3c2cnn3Cc2ccccc2)cc1,-0.473
17,O=C(Nc1nnc(N2CCCCCC2)s1)c1cc(-c2ccc(Br)cc2)on1,-0.0797
18,COc1nc(NCc2ccco2)nc(NC2CCCCC2)n1,-0.224
19,CS(=O)(=O)c1ccc(Cl)c(S(=O)(=O)NCc2ccccc2)c1,0.117
20,COC(=O)c1ccccc1NC(=S)NC(=O)CC(C)C,0.252
21,COC(=O)C1=NN(C(=O)c2ccccc2)C(C)(O)C1 (stereo unspecified),0.19
22,CCOC(=O)C(CC)Sc1nnc2cc(C)c3ccccc3n12 (stereo unspecified),7.83 (active)
23,CCCCC1CC1C(=O)Nc1ncc2c(n1)CC(C)(C)CC2=O (stereo unspecified),-0.185
24,CC1SC(c2ccc(Cl)cc2Cl)NC1=O (stereo unspecified),-0.0303

row,SMILES,z-score
1,CCOC(=O)c1c(NC(=S)Nc2ccc(OC)cc2)sc2c1CCC2,0.905
2,O=C(NCc1ccc(-c2nc3ccccc3s2)cc1)c1ccc(Br)o1,-0.21
3,COCCSc1ccccc1C(=O)NCc1ccco1,0.383
4,O=C(CSc1nnc(NC(=O)C2CCC2)s1)Nc1ccc(N2CCOCC2)cc1,-0.322
5,O=C(CSc1nc(-c2ccccc2)c(-c2ccccc2)[nH]1)NCc1ccco1,-0.317
6,CO/N=C/c1ccc(Sc2ccc(C)cc2)c([N+](=O)[O-])c1,-0.349
7,CC(=O)c1ccc(N2CCCC2)c(F)c1,2.4
8,Cc1ccc(NC(=O)c2cc(-c3ccccc3)nn2-c2ccccc2)cc1,1.28
9,Nn1c(SCc2cccc3ccccc23)nnc1-c1ccco1,0.217
10,COC(=O)c1c(NC(=O)CSc2nnnn2-c2ccccc2)sc2c1CCC(C)C2 (stereo unspecified),-0.121
11,CCc1cccc(OCC(=O)Nc2ccc(S(=O)(=O)Nc3onc(C)c3C)cc2)c1,-0.0589
12,CCOC(=O)C1=C(C)Nc2nc(SCc3cccnc3)nn2C1c1ccc(OC)cc1 (stereo unspecified),0.463
13,CCOC(=O)Nc1ccc2c(c1)Nc1ccccc1S2,-0.571
14,COc1ccc(C(=O)N2C(=S)NC(=O)/C2=C\c2ccc(C)cc2)cc1,2.75
15,CCc1[nH]nc2c1C(c1ccncc1)C(C#N)=C(N)O2 (stereo unspecified),0.499
16,O=C(Nc1nnc(-c2ccccc2)o1)c1cc(Cl)sc1Cl,11.3 (active)
17,Cc1ccc2cccc(NC(=S)NC(=O)c3ccccc3)c2n1,1.02
18,CC(C)CCNC(=O)Cn1c(=O)oc2cc(S(=O)(=O)N3CCc4ccccc43)ccc21,-0.186
19,COc1cccc(NC(=O)NCCCSC2CCCCC2)c1,4.47 (active)
20,O=C(NC(=S)N1CCOCC1)C12CCC3CC(CC(C3)C1)C2,0.411
21,O=C(NCCCn1ccnc1)Nc1cccc(Cl)c1,0.583
22,CCOC(=O)Nc1ccc(S(=O)(=O)Nc2cc(C)nc(C)n2)cc1,-0.12
23,CCCN(CC1CC1)C(=S)Nc1ccc(Oc2ccccc2)cc1,3.7 (active)
24,CN(C)c1ncnc2c1ncn2C1OC(CO)C(O)C1O (stereo unspecified),-0.162

row,SMILES,z-score
1,CSCSC1=C(C#N)C(c2ccccc2Cl)C(C(C)=O)=C(C)N1 (stereo unspecified),-2.68
2,S=C(Nc1ccc(OCc2ccccc2)cc1)Nc1cccc(Cl)c1Cl,0.844
3,CC(C)CNC(=S)NC(=O)c1ccccc1Cl,8.99 (active)
4,CC(OC(=O)C1=COCCO1)C(=O)Nc1ccc(Oc2ccccc2)cc1 (stereo unspecified),0.0205
5,Cc1ccc(C2C(C=Nc3c(C)n(C)n(-c4ccccc4)c3=O)=C(c3ccccc3)Oc3ccccc32)cc1 (stereo unspecified),-0.137
6,Cc1nc(=O)c(-c2ccccc2)c(C)n1-c1ccc(O)cc1,-1.56
7,CCN(CC)S(=O)(=O)c1cccc(-c2nnc(SC(C)C(N)=O)n2CCc2ccccc2)c1 (stereo unspecified),-0.152
8,CCOc1ccc(N2C(=O)CC(Sc3nc(C)cc(C)c3C#N)C2=O)cc1 (stereo unspecified),0.15
9,CN(C1CCCCC1)S(=O)(=O)c1ccc(NC(=S)NC(=O)c2cccs2)cc1,2.93
10,Cc1nc(NC2=NCN(CC3CCCO3)CN2)nc2ccccc12 (stereo unspecified),0.234
11,C/C(CC1CC2=C(CC1(C)C)C(C)(C)CCC2)=N\NC(N)=S (stereo unspecified),0.599
12,CCOc1ccc(Cl)cc1CNCCNCC(C)O (stereo unspecified),2.17
13,Cc1ccc2cc(C3CC(c4ccco4)=NN3S(=O)(=O)c3ccccc3)c(Cl)nc2c1 (stereo unspecified),0.136
14,CCOC(=O)CN1NC2(CCCCC2)NC1=S,0.284
15,CCCCCc1nnc(NC(=O)Cc2cccs2)s1,12.3 (active)
16,COc1cc(C2CC(=O)c3c(ccc4ccccc34)N2)ccc1O (stereo unspecified),0.11
17,c1ccc(-c2nnc3ccc(N4CCCC4)nn23)cc1,-4.38 (active)
18,O=C(CSc1nc(-c2ccc(F)cc2)cc(C(F)(F)F)n1)NCCN1CCOCC1,0.00416
19,O=c1[nH]cnc2scc(-c3ccccc3)c12,0.259
20,CC(C)(C)C(=O)NC(=S)N1CCOCC1,-0.0566
21,COc1c(C)cccc1C(=O)Nc1cc(-c2nn3c(C)nnc3s2)ccc1C,-1.6
22,CC1CCCCN1C(=O)CSc1nnc(-c2cccnc2)n1C1CCCCC1 (stereo unspecified),0.109
23,CC12CC3(C)CC(C)(C1)CC(C(=O)NC(=S)N1CCOCC1)(C2)C3,8.61 (active)
24,CCCCN(CC)CCCNC(=O)CC1Nc2ccccc2NC1=O (stereo unspecified),0.0522

row,SMILES,z-score
1,C/C(=N\NC(=O)Nc1ccccc1)c1ccccc1,-0.157
2,CCc1ccc(/C=C/C(=O)c2cc(Br)ccc(=O)c2O)cc1,2.17
3,CN(C(=O)c1ccc2c(c1)C(=O)N(CCC1=CCCCC1)C2=O)C1CCCCC1,0.422
4,O=C(CN1C(=O)C2CC=CCC2C1=O)Nc1nnc(SCc2ccc(Cl)cc2)s1 (stereo unspecified),-0.31
5,COC(=O)c1sccc1NC(=O)CSc1ccccc1NS(=O)(=O)c1ccc(Cl)cc1,3.6 (active)
6,CCN(CC)CCNC(=O)c1ccc(N2CCCCC2)c(NS(=O)(=O)c2ccc(C)cc2)c1,2.96
7,Cc1cc(C)n(S(=O)(=O)c2ccc(C(C)(C)C)cc2)n1,-1.41
8,CCc1ccc(NC(=O)CSc2nc3ccccc3c(=O)n2CCCC(=O)N2CCCC2)cc1,-0.305
9,CCN(CC)CCCNC(=O)c1cc(-c2ccc(Cl)c(Cl)c2)on1,5.37 (active)
10,Cc1ccc(-c2cc(-c3cccs3)[nH]n2)c(O)c1,2.77
11,COc1ccc(OC)c(NC(=S)N2CCN(C/C=C/c3ccccc3)CC2)c1,-0.183
12,CC(C)(C)c1n[nH]c(=S)n(/N=C/c2cccs2)c1=O,0.25
13,CC1CCN(CCCNC(=O)c2ccc(CSCc3cccc(Cl)c3)o2)CC1,0.509
14,O=C(COc1ccccc1Cl)NC(=O)NC1CCCC1,0.502
15,CCOc1ccc2c(c1)-c1c(ssc1=S)C(C)(C)N2C,-0.11
16,O=C1c2ccccc2C(O)N1c1ccc(Cl)cc1 (stereo unspecified),-0.698
17,CSc1nnc(C2CCCN2)n1C (stereo unspecified),0.383
18,O=C(CSc1nc2ccccc2c(=O)n1Cc1ccco1)NCc1ccco1,-0.352
19,COc1ccc(S(=O)(=O)n2nc(-c3ccc(Cl)cc3)cc2N)cc1OC,-0.0966
20,COc1ccc(C2c3c(ccc4ccccc34)Oc3ncn4nc(Cc5ccc(OC)c(OC)c5)nc4c32)cc1 (stereo unspecified),-0.169
